The panel holds about 79,000 compounds, 15% with a hit somewhere; the sample as a whole holds those more often. Activity calls are given as the source filed them. Cut-off read from the data, not from the text of the source: active = growth inhibition above about 70%; inactive = the rest.
assay: NCI Yeast Anticancer Drug Screen. Data for the mlh1 rad18 strain (AID 175); conditions: S. cerevisiae mlh1 rad18 strain growth inhibition; at 50.0 µM; active compounds read high
In short: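 Vehicle-treated cultures served as the reference for growth inhibition in a yeast strain carrying DNA damage repair alterations exposed to each compound.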

| Compound | growth inhibition |
| --- | --- |
| C=C(CCC(C)C1CCC2(C)C3=C(CC(O)C12C)C1(C)CCC(O)C(C)(C)C1CC3)C(C)C(=O)O (stereo not given) | 82.7% (active) |
| CC(=O)O[C@H]1CC[C@]2(C)C3=CC[C@]4(C)[C@@H](C(C)=O)CC[C@H]4[C@@]34C=C[C@]2(C1)C1C(=O)OC(=O)C14 (stereo not given in full) | 70.8% (active) |
| CCC1(c2ccc(N3C(=O)c4ccccc4C3=O)cc2)CCC(=O)NC1=O (stereo not given) | 5.4% (inactive) |
| O=C(NNS(=O)(=O)c1ccccc1)Nc1ccccc1 | -5.3% (inactive) |
| CCN(CC)CCNc1c(C)ccc2cccnc12 | 51.5% (inactive) |
| CCOC(=O)CCC(NC(=O)c1ccc(NC(OC)c2nc3cc(C(F)(F)F)ccc3nc2-c2ccccc2)cc1)C(=O)OCC (stereo not given) | 91.9% (active) |
| CCCC(O)C[N+](=O)[O-] (stereo not given) | 11.8% (inactive) |
| O=C(Nc1cccc(Br)c1)Oc1cccc2cccnc12 | 85% (active) |
| C=C1CC(C)(COc2ccc3c(C)c(C)c(=O)oc3c2C)OC1=O (stereo not given) | -24.7% (inactive) |
| Cc1cc(Br)c(N2C3=C(CC4=C2CCCC4=O)C(=O)CCC3)c(Br)c1 | 97.8% (active) |
| CCN(CC)CC(O)CNc1ccc(C)c2sc3ccccc3c(=O)c12 (stereo not given) | 99.8% (active) |
| COC1/C=C/OC2(C)Oc3c(C)c(O)c4c(c3C2=O)C(=O)C=C(NC(=O)/C(C)=C\C=C\C(C)C(OC=O)C(C)C(O)C(C)C(OC(C)=O)C1C)C4=O (stereo not given) | 55.7% (inactive) |
| OC(c1cc2ccccc2o1)c1cc2ccccc2s1 (stereo not given) | 43% (inactive) |
| Nc1nnc(-c2cc([N+](=O)[O-])cc([N+](=O)[O-])c2)o1 | 31.9% (inactive) |
| CC1SC(=S)N(c2ccc(Cl)cc2)C1=O (stereo not given) | 71.8% (active) |
| CCCCCCCCCC(=O)NN=C(C)C | 90.8% (active) |
| O=C(/C=C/c1ccccc1)C1(c2ccccc2)CC1 | 66.5% (inactive) |
| Nc1n[n+](-c2ccccc2)no1 | 70.6% (active) |
| N#CC(C#N)=C(c1ccccc1)c1ccccc1 | 99.4% (active) |
| CS(=O)(=O)OCCCN(CCCOS(C)(=O)=O)c1ccc(C=Nc2ccc(-c3csc(COc4ccc(Br)cc4Br)n3)cc2)cc1 | 90.7% (active) |

| Compound | growth inhibition |
| --- | --- |
| CSc1ncnc2ncn(C3OC(CO)C(O)C3O)c12 (stereo not given) | 12.5% (inactive) |
| CNC(=O)c1ccc(OC)cc1C1(O)c2ccccc2CCc2ccccc21 | 58.8% (inactive) |
| O=[N+]([O-])c1ccc(Oc2c(Cl)cccc2Cl)cc1 | 14.8% (inactive) |
| CN(C)C(=O)c1ccc(SC(=S)NCc2ccccc2)cc1 | 98.8% (active) |
| CC(C)c1ccc(C(=O)OC2CCCCC2)cc1 | 62.2% (inactive) |
| O=C(Nc1ccc(C(=O)c2ccccc2)cc1)Nc1ccc(Cl)c(Cl)c1 | 94.7% (active) |
| O=C1c2ccccc2C(=O)c2sc(Nc3ccc(Cl)cc3)nc21 | 91.2% (active) |
| O=C1NC(=O)N(c2ccc([N+](=O)[O-])cc2)C1=O | 10.2% (inactive) |
| CCN(CC)CCNc1nc(N)c2nc(-c3ccccc3)c(-c3ccccc3)nc2n1 | 85.8% (active) |
| CCCCCCCCOc1ccc(/C=C/C(C)=N/NC(N)=NC)cc1OC | 98.5% (active) |
| CC1=NN(C(=O)c2ccc(Cl)cc2)C(=O)C1N=Nc1ccc(S(=O)(=O)Nc2ncccn2)cc1 (stereo not given) | 17.4% (inactive) |
| CCOC(=O)C(Br)C(Br)c1cccc([N+](=O)[O-])c1 (stereo not given) | 99.6% (active) |
| Cc1ccccc1N1CCN(c2c3c(nc4ccccc24)CCCCC3)CC1 | 96.5% (active) |
| O=S(=O)(O)SCCNCCCCCC1CCCCC1 | 30.6% (inactive) |
| CC([N+](=O)[O-])C1(O)C(=O)c2cccc3cccc1c23 (stereo not given) | 74.5% (active) |
| CCS(CC)(CC)CC1CCCC2=CCC(P(=O)(c3ccccc3)c3ccccc3)CC21 (stereo not given) | 71.7% (active) |
| O=C(O)C(CS)Nc1c2ccccc2nc2ccccc12 (stereo not given) | 91.2% (active) |
| CCCCCCCCCCCC1C(C#N)C(=O)NC(=O)C1C#N (stereo not given) | 26% (inactive) |
| O=C(O)CCSSCCCCCS(=O)O | 13% (inactive) |
| CC(C)CNc1cc(Cl)nc(N)n1 | 95.5% (active) |
